An excerpt weighted towards active compounds, which were near 1.6% of everything screened.
KCNQ2 pot = potentiators of rat KCNQ2 potassium channel; B-score at 10 µM; 310,000 compounds, 0.54% hits; Potassium voltage-gated channel subfamily KQT member 2 (Rattus norvegicus), O88943; CHO-K1 KCNQ2, FluxOR thallium flux fluorescence; hits give high values; AID 2239, 2010;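 active = fluorescence ratio B-score at least 3 SD of library B-scores, with initial fluorescence B-score within 3 of them, cut at about 5.3 in these data; same plate scores as AID 2156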;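 note: B-score of peak minus minimum over baseline fluorescence ratio after K+ and Tl+ stimulus; positive B-score means potentiation of KCNQ2 with more thallium influx and brighter signal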
KCNQ2 inh = rat KCNQ2 potassium channel inhibitors, primary screen, cell-based, CHO-K1, FluxOR thallium flux, B-score; 310,000 compounds, 1.1% hits; 20 min; hits give low values; B-score at 10 µM;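 active = fluorescence ratio B-score at most minus 3 library SDs, with starting brightness B-score within 2 library SDs, cut at about -5.5 in these data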
Kir21 conf inh = mouse Kir2.1 channel blockers, retest, confirmation, cell-based, FluxOR thallium flux, duplicate | Tl flux remaining, % of negative control (hits give low values), % at 10 µM | 2,300 compounds, 41% hits | Kir2.1-expressing cells, FluxOR thallium flux fluorescence; hits give low values | shares compounds with KCNQ2 pot;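 active = Primary-screen hit whose thallium flux fell at least 3 control SD below untreated wells in both duplicates, with normal baseline fluorescence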
HEK293 Tl flux = parental HEK293 activity in Kir2.1 inhibitor counter-screen; shares compounds with KCNQ2 pot; FluxOR signal as % of negative control (100 = no effect), % at 10 µM; parental HEK293 cells, FluxOR thallium flux fluorescence; 0% = unstimulated blank wells; 2,300 compounds, 19% hits;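 active = dye signal at least 3 control SD above or below untreated wells in both duplicates, raw fluorescence within 3, either direction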;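 note: percent is based on the flux ratio of peak minus minimum fluorescence over baseline F0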
CHO-K1 Tl ctr = nonspecific thallium flux increase in parental CHO-K1, confirmation, counter-screen for KCNQ2 potentiator project, cell-based, FluxOR thallium flux, duplicate; shares compounds with KCNQ2 pot; parental CHO-K1 cells, FluxOR thallium flux fluorescence; zero = vehicle mean+3SD, 100% = vehicle-minus-blank window; 1,200 compounds, 43% hits; AID 2282, 2010; activity increase over 3SD of controls, % at 10 µM;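 active = signal rise of at least 3 SD above the untreated control mean, in both duplicate wells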;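 note: counter screen of KCNQ2 potentiator hits so any rise reflects channel-independent effects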
KCNQ1 pot spec = human KCNQ1 channel potentiation off-target, confirmation, selectivity assay for KCNQ2 potentiator project, cell-based, CHO, FluxOR thallium flux. shares compounds with KCNQ2 pot. CHO KCNQ1 stable, FluxOR thallium flux fluorescence; beyond 3SD, as % of vehicle-control signal. activation over 3SD threshold, % at 10 µM. 1,200 compounds, 28% hits. AID 2283, 2010;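 active = fluorescence ratio rise of at least 3 SD of vehicle wells above their mean, in both replicate wells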
Target sequence (P51787 whole entry, looked up): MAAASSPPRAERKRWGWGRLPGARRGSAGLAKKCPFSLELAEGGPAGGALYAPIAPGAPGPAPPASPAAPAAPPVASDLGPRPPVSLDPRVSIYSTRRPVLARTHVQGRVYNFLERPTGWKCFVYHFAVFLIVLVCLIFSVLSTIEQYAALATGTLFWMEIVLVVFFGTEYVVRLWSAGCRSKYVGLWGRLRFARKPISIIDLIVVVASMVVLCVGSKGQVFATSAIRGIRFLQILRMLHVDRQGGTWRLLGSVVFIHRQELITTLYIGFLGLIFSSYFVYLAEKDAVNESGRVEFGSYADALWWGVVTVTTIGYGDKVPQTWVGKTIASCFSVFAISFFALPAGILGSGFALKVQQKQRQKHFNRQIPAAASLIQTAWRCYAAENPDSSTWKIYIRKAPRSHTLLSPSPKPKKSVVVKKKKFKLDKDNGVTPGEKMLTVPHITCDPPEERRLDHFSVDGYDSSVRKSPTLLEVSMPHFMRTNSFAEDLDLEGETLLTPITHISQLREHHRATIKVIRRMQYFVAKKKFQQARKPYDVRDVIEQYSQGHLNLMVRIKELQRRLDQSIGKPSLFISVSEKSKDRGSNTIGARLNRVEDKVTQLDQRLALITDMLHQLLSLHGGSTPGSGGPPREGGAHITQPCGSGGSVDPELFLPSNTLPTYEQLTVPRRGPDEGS
KCNQ2 pot confirm = rat KCNQ2 channel potentiators, confirmation, cell-based, CHO, FluxOR thallium flux, duplicate; shares compounds with KCNQ2 pot; CHO-KCNQ2 cells, FluxOR thallium flux fluorescence; potentiation, less the hit threshold, % at 10 µM; 1,200 compounds, 68% hits; AID 2287, 2010;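 active = fluorescence ratio rising 3 SD or more over the vehicle control mean in both replicates, plus primary screen hit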;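 note: peak minus minimum thallium fluorescence divided by baseline after K/Tl stimulus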
Kir2-1 sel = mouse Kir2.1 channel activation off-target, confirmation, selectivity assay for KCNQ2 potentiator project, cell-based, HEK293, FluxOR thallium flux. shares compounds with KCNQ2 pot. HEK293 Kir2.1, FluxOR thallium flux fluorescence. activity over 3SD threshold, % at 10 µM. 1,200 compounds, 2% hits;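 active = fluorescence ratio rise of at least 3 SD above the vehicle-control mean, seen in both replicates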
KCNQ2 W236L MoA = potentiators of retigabine-insensitive KCNQ2 W236L, mechanism study for KCNQ2 potentiator project, cell-based, rat KCNQ2 W236L, CHO, automated patch clamp; 940 compounds, 10% hits; shares compounds with KCNQ2 pot; automated patch clamp current; current increase over 3SD of negative controls (%), hits give high values, % at 25 µM;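 active = current increase at least 3 SD of the untreated controls above them in both duplicate recordings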
Hits are given with their value; ! = not confirmed by another sample.

`CCc1ccc(/C=N/n2c(C)cc(C)c(C#N)c2=O)cc1` gave KCNQ2 inh inactive.
`O=C(c1cccc(Cl)c1)N1CCC(c2nc3ccccc3[nH]2)CC1` gave KCNQ2 pot inactive and KCNQ2 inh inactive.
For CCOC(=O)C1CCCN(C(=O)/C(=C/c2ccco2)NC(=O)c2ccccc2)C1 (stereo unspecified) the results were KCNQ2 pot inactive and KCNQ2 inh inactive.
`CC(C)c1nnc(NC(=O)C2CCCN2C(=O)Nc2cccc(Cl)c2)s1` (stereo unspecified) gave KCNQ2 pot inactive and KCNQ2 inh inactive.
OC(COc1ccc2cc(Br)ccc2c1)CN1CCCC1 (stereo unspecified) was read as KCNQ2 inh inactive, Kir21 conf inh 38.5% and HEK293 Tl flux inactive.
`C=CCn1c(=S)[nH]c2sc3c(c2c1=O)CCCC3` gave KCNQ2 pot 11.2, KCNQ2 inh inactive, Kir21 conf inh inactive, HEK293 Tl flux 297.5%, CHO-K1 Tl ctr inactive, KCNQ1 pot spec inactive, KCNQ2 pot confirm 63.4, Kir2-1 sel inactive and KCNQ2 W236L MoA inactive.
`CSc1ncc(Cl)c(C(=O)Nc2nnc(SC)s2)n1` gave KCNQ2 pot inactive and KCNQ2 inh inactive.
For CSc1cccc(NC(=O)c2cccc3cccnc23)c1 the results were KCNQ2 inh inactive.
Screening COc1ccc(OCCNS(=O)(=O)c2ccc3oc4ccccc4c3c2)cc1 returned KCNQ2 pot inactive and KCNQ2 inh inactive.
S=c1[nH]cnc2sc(-c3ccccc3)cc12 was read as KCNQ2 pot 24, KCNQ2 inh inactive, Kir21 conf inh inactive, HEK293 Tl flux inactive, CHO-K1 Tl ctr inactive, KCNQ1 pot spec inactive, KCNQ2 pot confirm 70, Kir2-1 sel inactive and KCNQ2 W236L MoA inactive.
For Cc1cccc(NC(=O)C(NS(=O)(=O)c2ccc3c(c2)CCC(=O)N3)c2ccccc2)n1 (stereo unspecified) the results were KCNQ2 inh inactive.
Screening COc1cccc(CSc2nccn2C)c1 returned KCNQ2 pot inactive and KCNQ2 inh inactive.
Cc1ccc(C(=O)CSC2=C(C#N)C(c3ccco3)C3=C(CCCC3=O)N2)cc1 (stereo unspecified) was read as KCNQ2 pot 6.62, KCNQ2 inh inactive, Kir21 conf inh inactive, HEK293 Tl flux inactive, CHO-K1 Tl ctr 0.0, KCNQ1 pot spec 5.9, KCNQ2 pot confirm inactive and Kir2-1 sel inactive.
`Cc1cccc(C(C)C)c1NC(=O)C(C)OC(=O)Cn1cnc2c1c(=O)n(C)c(=O)n2C` (stereo unspecified) gave KCNQ2 pot inactive and KCNQ2 inh inactive.
Cc1cc(Cl)ccc1OC(C)C(=O)NC(C)C1CCCO1 (stereo unspecified) was read as KCNQ2 inh inactive, Kir21 conf inh 56% and HEK293 Tl flux inactive.
For CC(C)CN(C(=O)COC(=O)CNC(=O)c1sc2ccccc2c1Cl)C1CCS(=O)(=O)C1 (stereo unspecified) the results were KCNQ2 pot inactive, KCNQ2 inh inactive, Kir21 conf inh inactive and HEK293 Tl flux 75%.
O=C(Cc1cccc(C(F)(F)F)c1)Nc1ccccc1N1CCCC1 was read as KCNQ2 pot 11.2, KCNQ2 inh inactive, Kir21 conf inh inactive, HEK293 Tl flux inactive, CHO-K1 Tl ctr inactive, KCNQ1 pot spec inactive, KCNQ2 pot confirm 59.9, Kir2-1 sel inactive and KCNQ2 W236L MoA inactive.
For Cc1ccc(C)c(NC(=O)Cc2coc3cc4c(cc23)CCC4)c1 the results were KCNQ2 pot inactive and KCNQ2 inh inactive.
`CN(C)S(=O)(=O)c1ccc(NC(=O)CN2CCC(Cc3ccccc3)CC2)cc1` gave KCNQ2 pot inactive and KCNQ2 inh inactive.
`Cc1ccc(C)c(NC(=S)NNC(=O)c2csc3c2CCCC3)c1` gave KCNQ2 pot inactive and KCNQ2 inh inactive.
Screening CCCN(c1ccccc1F)S(=O)(=O)c1c[nH]c(C(=O)OC)c1 returned KCNQ2 pot inactive and KCNQ2 inh inactive.
COc1cccc(CN2C(=O)C3CCCN3c3ccc(S(=O)(=O)N4CCOCC4)cc32)c1 (stereo unspecified) was read as KCNQ2 inh inactive.
For Fc1ccc([C@@H]2CCNC[C@H]2COc2ccc3c(c2)OCO3)cc1 the results were KCNQ2 pot inactive, KCNQ2 inh -6!, Kir21 conf inh 34% and HEK293 Tl flux inactive.
For CCOC(=O)N1CCN(c2nc(-c3ccccc3)c3cc(C)ccc3n2)CC1 the results were KCNQ2 inh inactive.
For O=C(O)c1ccc(CN2C(=O)c3ccc(Oc4ccc([N+](=O)[O-])cc4)cc3C2=O)cc1 the results were KCNQ2 pot inactive and KCNQ2 inh inactive.
Cc1ccc(C)c(-c2cc(C(=O)NCc3cccs3)c3ccccc3n2)c1 was read as KCNQ2 pot 16, KCNQ2 inh inactive, Kir21 conf inh inactive, HEK293 Tl flux 72%, CHO-K1 Tl ctr 8.2, KCNQ1 pot spec inactive, KCNQ2 pot confirm 32, Kir2-1 sel inactive and KCNQ2 W236L MoA inactive.
Screening CC(=O)c1cccc(NC(=O)c2ccccc2N(C)S(=O)(=O)c2ccc(C)cc2)c1 returned KCNQ2 inh inactive.
`Brc1cccc(C=Nc2cccc3ncccc23)c1` gave KCNQ2 pot inactive and KCNQ2 inh inactive.
`COc1ccccc1N1CCN(C(=O)c2oc3cc(C)c(C)cc3c2C)CC1` gave KCNQ2 inh inactive.

Screens as filed in PubChem BioAssay.
